Compound activity from PubChem.
Cruzain inh Det = inhibitors of Trypanosoma cruzi cruzain with detergent. AID 1478. P25779. Potency, µM, actives largely listed as inhibitors. 200,000 tested, 0.43% active. purified cruzain, Z-FR-AMC fluorescence, 0.01% Triton; also: nearly all actives have a fitted effect of over 40% in size
Target sequence (P25779 123-467 limits assumed): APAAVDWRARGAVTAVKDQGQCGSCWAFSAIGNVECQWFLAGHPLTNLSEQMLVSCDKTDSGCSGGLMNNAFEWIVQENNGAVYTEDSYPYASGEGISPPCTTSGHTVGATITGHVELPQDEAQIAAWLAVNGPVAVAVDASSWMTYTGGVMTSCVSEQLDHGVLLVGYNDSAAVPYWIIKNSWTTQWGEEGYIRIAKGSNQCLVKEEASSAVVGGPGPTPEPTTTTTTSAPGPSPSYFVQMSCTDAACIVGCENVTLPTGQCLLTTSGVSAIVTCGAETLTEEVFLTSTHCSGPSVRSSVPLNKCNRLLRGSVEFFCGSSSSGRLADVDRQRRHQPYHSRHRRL
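Purified cruzain (1.5 nM final) was preincubated with compounds for 15 min at room temperature in 100 mM sodium acetate pH 5.5, 5 mM DTT, 0.01% Triton X-100. Reaction started with 2 uM Z-FR-AMC; AMC fluorescence change over 60 s gave activity.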
Cruzain inh noDet = blocks cruzain activity in detergent-free assay; P25779; purified cruzain, Z-FR-AMC fluorescence, no detergent; Potency, µM, hits mostly inhibitors; 200,000 tested, 2.3% active; AID 1476; also: nearly all actives have a fitted effect of over 40% in size
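Purified cruzain at 1.5 nM, pre-incubated 15 min with compound at room temperature in 100 mM sodium acetate pH 5.5, 5 mM DTT, 0.00005% Triton X-100. Reaction started with 2 uM Z-FR-AMC; AMC fluorescence increase over 60 s gives rate.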
Of the large screens only hits and unclear results are named; the others gave an inactive call. Rows were chosen to be rich in hits. Some 2.6% of all compounds tested hit in one or more screens of this group. Calls follow the shape of the dose curve; as a rule, active = well fitted curve in the direction sought with a large enough effect; inconclusive = small, poorly fitted or top-dose-only effect, or another doubt; inactive = no such curve, though single readings can be large; an effect the other way counts as inactive or inconclusive.

COc1cc(Cl)cc2c1Sc1ccccc1/C2=C/CCN(C)C	none
CCOC(=O)C(NC(=O)N1CCCCC1)(c1ccccc1)C(F)(F)F (stereo unspecified)	none
N#Cc1ccc(-c2cccs2)nc1SCC(=O)Nc1cccc(C(F)(F)F)c1	Cruzain inh noDet 20µM
Cn1cnc2c(NC3CCCC3)ncnc21	none
COc1ccc(C2/C=C\CC(NC(=O)OCC3c4ccccc4-c4ccccc43)CC(=O)N2Cc2ccccc2F)cc1 (stereo unspecified)	Cruzain inh noDet 13µM
COc1ccc(-c2nc(SCC(=O)Nc3ccccc3)c(-c3ccc(F)cc3)[nH]2)cc1OC	none
O=[N+]([O-])c1ccc(N2CCCC2)cc1NC(c1ccccc1)c1ccccc1	Cruzain inh noDet 10µM
O=C(Nc1cccc(-c2cn3ccccc3n2)c1)c1cccs1	none
COc1ccc(OC)c(CCNC(=O)CCn2c(=O)c3cccn3c3ccc(F)cc32)c1	none
COC(=O)c1ccccc1NC(=O)Cn1c(=O)n(-c2ccc(C)cc2)c(=O)c2ccccc21	none
Cc1ccc(Nc2nc(Nc3ccc(C)cc3)nc(SC3=NCCS3)n2)cc1	Cruzain inh noDet 25µM
Cc1ccc(Cl)cc1N1CCN(C2(c3ccccc3)C(=O)c3ccccc3C2=O)CC1	Cruzain inh noDet inconclusive
COc1cccc(NC(=O)Cn2c(=O)n(-c3ccc(CC(=O)NCC4CCCO4)cc3)c(=O)c3ccccc32)c1 (stereo unspecified)	Cruzain inh noDet inconclusive
O=C(Nc1cccc(F)c1)N1CCCC2(CCN(C(=O)c3csnn3)CC2)C1	none
Cc1cc(NC(=O)CSc2ccc(-c3nc4cc(C)c(C)cc4[nH]3)cn2)no1	Cruzain inh noDet inconclusive
Cc1ccc(/C=C2\SC(=S)N(Cc3ccccc3)C2=O)o1	Cruzain inh noDet inconclusive
CCn1c2ccccc2c2cc(/C=N/NC(=O)c3ccccc3C)ccc21	Cruzain inh noDet 32µM
CN(C)c1ccc(-c2cncnc2NCc2cccnc2)cc1	none
CCN(CC)c1ccc(/C=C(\C#N)c2nc(-c3cccs3)c(NC(C)=O)s2)cc1	Cruzain inh noDet 16µM
Cc1ccc(CNc2ccc(-c3nc(-c4ccco4)no3)cc2[N+](=O)[O-])cc1	none
CC(=O)c1ccc(N2CCN(S(=O)(=O)c3cc(-c4onc(C)c4C)ccc3C)CC2)cc1	none
Cc1ccc(-n2cc(-c3ccccc3)nc2S(=O)(=O)CC(=O)Nc2ccc(F)cc2)cc1	none
CN(C)S(=O)(=O)c1ccc(C(=O)Nc2nnc(SCc3cccc(F)c3)s2)cc1	Cruzain inh noDet 4µM
Cn1cc(/C=C(\C#N)C(=O)Nc2ncc(Cc3ccc(Cl)cc3)s2)c2ccccc21	Cruzain inh noDet 7.9µM
COc1ccc(C(C)NC(=O)c2ccccc2)cc1 (stereo unspecified)	none
COc1ccc(/C=N/Nc2ccc(C(F)(F)F)cc2[N+](=O)[O-])cc1	none
CN(C)S(=O)(=O)c1ccc(C(=O)NCCSc2c(-c3ccc(Br)cc3)[nH]c3ccccc23)cc1	Cruzain inh noDet 25µM
COc1cccc(C2C3=C(N=c4s/c(=C\c5cccc(O)c5)c(=O)n42)c2ccccc2CC3)c1OC (stereo unspecified)	Cruzain inh noDet 10µM
Cc1ccc(C)c(CN2C(=O)C3(c4ccccc42)N(c2cccc(C(F)(F)F)c2)C(=O)CS3(=O)=O)c1 (stereo unspecified)	Cruzain inh noDet 1.3µM
Cc1cccc(-n2ncc3c(Nc4ccc(C)c(Cl)c4)ncnc32)c1	none
CN(C)c1ccc(C(=O)Nc2ccc(-c3nc4ccccc4o3)cc2)cc1	none
CCOC(=O)c1c(C)[nH]c(C(=O)COC(=O)CNC(=O)C2CCCCC2)c1C	Cruzain inh Det inconclusive, Cruzain inh noDet 7.9µM
COc1ccc(C)cc1NCc1cc(=O)oc2cc(-c3ccccc3)c(O)cc12	Cruzain inh noDet 31.6µM
Cc1cccc(C)c1-n1ncc(C(=O)N2CCN(c3ccccc3)CC2)c1C1CCN(C(=O)OC(C)(C)C)CC1	none
O=C(NCc1ccc2c(c1)CCN2C(=O)c1ccncc1)c1ccccc1F	none
CC(C)OCCCNc1ncnc2c1[nH]c1ccccc12	Cruzain inh Det inconclusive, Cruzain inh noDet 16µM
CSc1nc(N)c2ncn([C@H]3O[C@H](COP(=O)(O)OP(=O)(O)OP(=O)(O)O)[C@@H](O)[C@@H]3O)c2n1	none
COc1ccc(-c2nnc(SCC(=O)NC3CCCC3)nc2-c2ccc(OC)c(OC)c2)cc1OC	none
N#Cc1c(C(F)(F)F)cc(-c2cccs2)nc1SCc1ccc(F)cc1	none
Cc1ccc2cccc(S(=O)(=O)N3CCN(c4cccc(Cl)c4)CC3)c2n1	none
CCOC(=O)c1cc(-c2ccccc2)sc1NC(=S)Nc1cc(C)ccn1	Cruzain inh noDet 12.6µM
O=C(N/N=C/c1ccncc1)c1cccc(NC(=O)c2ccccc2Cl)c1	none
CCOC(=O)c1ccc(NC(=O)Nc2ccc3c(c2)OCCO3)cc1	none
CCCCNc1nc(Oc2ccc(=O)n(C)n2)nc(N2CCOCC2)n1	none
COC(=O)c1c(NC(=O)CN2CCN(Cc3ccc4c(c3)OCO4)CC2)sc(C)c1C	none
Cc1ccc(CN(Cc2ccco2)C(=O)COc2ccc(Cl)cc2)o1	none
O=C(Nc1ccc(Cl)cc1)Nc1nnc(CSCc2ccc(Cl)cc2)s1	Cruzain inh noDet 5.01µM
O=C(Cc1sc(-c2ccccc2Cl)nc1-c1ccccc1)Nc1ccc(F)cc1	Cruzain inh noDet 15.8µM
Cc1ccc(C(=O)NCC(=O)OCC(=O)c2cc(C)n(Cc3ccco3)c2C)cc1	none
CC(=O)Nc1ccc(C)cc1-c1nc2ccccc2n(CC(=O)c2ccc(Cl)cc2)c1=O	none
CCOC(=O)c1c(C)[nH]c(C(=O)COC(=O)[C@H](C)NC(=O)c2ccccc2Cl)c1C	none
CCCOc1ccc(C2=NC(c3ccc(F)cc3)=Nc3ccc(OC)cc3N2)cc1	Cruzain inh noDet 10µM
CCCCNC(=S)N(C)/N=C/c1sc(N2CCCCC2)nc1-c1cccs1	none
O=c1[nH]c(CN2CCN(c3ccccc3)CC2)nc2scc(-c3ccccc3)c12	Cruzain inh noDet inconclusive
CCc1c(C)sc(NC(=O)c2cc(-c3cccc(Cl)c3)on2)c1C#N	none
Cc1cccc(NS(=O)(=O)c2ccc3[nH]c(=O)[nH]c3c2)c1C	none
COc1ccc(NC(=O)CCCN2C(=O)CCn3nc(-c4cn(C)c5ccccc45)cc32)cc1	Cruzain inh noDet inconclusive
CC(C)c1ccc(NC(=O)c2cc3c(s2)-c2ccccc2SC3)cc1	Cruzain inh noDet 10µM
CCOc1cc(/C=N/N=C(/N)c2nonc2N)cc(Br)c1OCc1ccc(Cl)cc1	Cruzain inh noDet 4µM
Cc1ccc(NC(=O)C(Cc2c[nH]c3ccccc23)NC(=O)OCC(C)C)cc1 (stereo unspecified)	none
C=C[C@](C)(O)CCC=C(C)C	none
CCOc1cccc(CC(=O)N2CCc3c([nH]c4ccccc34)C2c2ccc(Cl)cc2)c1OCC (stereo unspecified)	Cruzain inh noDet 20µM
O=C(Nc1nnc(SCc2ccccc2)s1)c1cc2c(s1)CCCC2	Cruzain inh noDet inconclusive
N#C/C(=C\c1cn(Cc2ccc(F)cc2)c2ccccc12)C(=O)NCc1ccco1	Cruzain inh noDet inconclusive
C=CCCC(=O)Nc1nc(C)c(-c2csc(Nc3ccccc3OC)n2)s1	Cruzain inh noDet inconclusive
C#CCn1cc(/C=N/Nc2nc3ccccc3[nH]2)c2ccccc21	Cruzain inh noDet 32µM
COc1ccc(NC(=O)CCNS(=O)(=O)c2ccc3c(c2)CCN3C(=O)C2CC2)cc1Cl	none
Cc1c(Cl)cccc1NC(=O)CN1C(=O)COc2ccc(S(=O)(=O)Nc3ccccc3)cc21	none
Cc1oc2ccc(OCc3ccc(F)cc3)cc2c1C(=O)O	none
